High-throughput results: PubChem BioAssay, Johns Hopkins Ion Channel Center
An excerpt weighted towards active compounds, which were near 1.6% of everything screened.
KCNQ2 pot: potentiators of rat KCNQ2 potassium channel; 0.54% of 310,000 active; CHO-K1 KCNQ2, FluxOR thallium flux fluorescence; active compounds read high; O88943; AID 2239; B-score at 10 µM;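 active = fluorescence ratio B-score at least 3 SD of library B-scores, with initial fluorescence B-score within 3 of them, cut at about 5.3 in these data; same plate scores as AID 2156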;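 also: B-score of peak minus minimum over baseline fluorescence ratio after K+ and Tl+ stimulus; positive B-score means potentiation of KCNQ2 with more thallium influx and brighter signal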
Target sequence (O88943 whole entry, looked up): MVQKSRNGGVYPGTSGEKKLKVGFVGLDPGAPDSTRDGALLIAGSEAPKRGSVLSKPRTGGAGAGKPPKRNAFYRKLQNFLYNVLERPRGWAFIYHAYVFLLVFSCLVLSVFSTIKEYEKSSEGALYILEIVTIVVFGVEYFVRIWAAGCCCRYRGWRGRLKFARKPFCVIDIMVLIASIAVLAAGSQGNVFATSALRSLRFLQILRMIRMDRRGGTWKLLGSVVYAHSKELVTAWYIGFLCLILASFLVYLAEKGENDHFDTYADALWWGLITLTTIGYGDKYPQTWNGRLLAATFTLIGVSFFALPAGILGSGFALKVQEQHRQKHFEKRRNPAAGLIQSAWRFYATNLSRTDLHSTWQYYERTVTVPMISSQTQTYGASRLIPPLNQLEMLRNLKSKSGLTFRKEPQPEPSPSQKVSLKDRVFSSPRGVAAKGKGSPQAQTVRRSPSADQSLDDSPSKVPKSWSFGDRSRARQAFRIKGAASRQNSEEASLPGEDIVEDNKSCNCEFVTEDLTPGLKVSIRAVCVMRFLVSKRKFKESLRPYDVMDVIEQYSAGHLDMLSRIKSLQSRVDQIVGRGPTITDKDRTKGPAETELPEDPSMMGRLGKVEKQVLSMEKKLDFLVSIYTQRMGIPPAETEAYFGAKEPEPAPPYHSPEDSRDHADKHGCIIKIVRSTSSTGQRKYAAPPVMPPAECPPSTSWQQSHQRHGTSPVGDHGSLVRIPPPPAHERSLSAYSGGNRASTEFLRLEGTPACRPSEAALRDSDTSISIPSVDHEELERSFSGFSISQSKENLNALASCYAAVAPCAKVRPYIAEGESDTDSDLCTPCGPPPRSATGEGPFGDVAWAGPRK
KCNQ2 inh: blocks the rat KCNQ2 potassium channel. AID 2156. 1.1% of 310,000 active. CHO-K1 KCNQ2, FluxOR thallium flux, 20 min; active compounds read low. B-score at 10 µM;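 active = fluorescence ratio B-score at most minus 3 library SDs, with starting brightness B-score within 2 library SDs, cut at about -5.5 in these data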
* hit, by the source's call.

Results for COc1ccccc1N(CC(=O)NCC1CCCO1)C(=O)CNS(=O)(=O)c1ccccc1 (configuration not stated) ?
KCNQ2 pot: 0.07; KCNQ2 inh: inactive

What do the screens show for `COc1cccc(-n2sc3c(c2=S)-c2cc(OC)ccc2NC3(C)C)c1`?
KCNQ2 inh: inactive

How did O=C(c1cc(-c2cccc(Cl)c2)nc2ccccc12)N1CCCC1 do in these assays?
KCNQ2 pot: -8.1; KCNQ2 inh: -8.1*

How did Fc1cccc(Cl)c1CSc1nnc(CNc2ccccc2)o1 do in these assays?
KCNQ2 inh: inactive

What do the screens show for `CC1(C)CC(=O)C(=Cc2cn(CCC#N)nc2-c2ccc(F)cc2)C(=O)C1`?
KCNQ2 pot: 6.5*; KCNQ2 inh: inactive

How did CC(C)C(c1nnnn1Cc1cccs1)N1CCN(C(=O)c2ccco2)CC1 (configuration not stated) do in these assays?
KCNQ2 pot: 0.23; KCNQ2 inh: inactive

Results for O=C(N[C@@H](c1ccccc1)[C@H](O)c1ccccc1)[C@@H]1CCCN1C(=O)OCc1ccccc1 ?
KCNQ2 inh: inactive

How did O=C(Nc1c(-c2ccccc2)nc2ccccn12)c1ccco1 do in these assays?
KCNQ2 pot: 0.57; KCNQ2 inh: inactive

How did NC(=O)C1CCN(C(=O)NC(=O)c2ccccc2)CC1 do in these assays?
KCNQ2 pot: 0.07; KCNQ2 inh: inactive

What do the screens show for `Cc1ccc(SCCC(=O)NCCSCc2ccccc2C)cc1`?
KCNQ2 pot: -7.8; KCNQ2 inh: -7.8*

What do the screens show for `COC(=O)c1cc(=O)n(Cc2cccs2)c(=Nc2ccccc2)s1`?
KCNQ2 inh: inactive

How did CC(C)n1nc(C(=O)N2CCN(S(=O)(=O)c3cccs3)CC2)c2ccccc2c1=O do in these assays?
KCNQ2 pot: 0.14; KCNQ2 inh: inactive

What do the screens show for `Cc1ccc(S(=O)(=O)C2CS(=O)(=O)CC2O)cc1` (configuration not stated)?
KCNQ2 pot: 0.88; KCNQ2 inh: inactive

Results for Cc1cc(C)c(C(=O)COC(=O)[C@H](C)Nc2ccc(C(F)(F)F)cc2[N+](=O)[O-])c(C)c1 ?
KCNQ2 pot: -6.2; KCNQ2 inh: -6.2*

How did Cc1cc2ncn(-c3ncnc4sc5c(c34)CCC(C)C5)c2cc1C (configuration not stated) do in these assays?
KCNQ2 pot: -5.9; KCNQ2 inh: -5.9*

How did Fc1ccc(Nc2nc(N3CCOCC3)c3ccccc3n2)cc1 do in these assays?
KCNQ2 inh: inactive

Results for CCOC(=O)Cn1nnc2c(sc3nc4c(c(-c5ccccc5)c32)CCC4)c1=O ?
KCNQ2 inh: inactive

How did COc1ccccc1N(Cc1ccccc1)S(=O)(=O)c1cccc(C(=O)Nc2ccc(C)cn2)c1 do in these assays?
KCNQ2 pot: -7.1; KCNQ2 inh: -7.1*

What do the screens show for `Cc1cc(/C=C(/C#N)c2cccc(F)c2)c(C)n1-c1cccnc1`?
KCNQ2 pot: -8; KCNQ2 inh: -8*

What do the screens show for `COc1ccc(OCC(=O)Nc2c(C)ccc3nsnc23)cc1`?
KCNQ2 inh: inactive

Results for CCCS(=O)(=O)c1nc(S(=O)(=O)c2ccc(C)cc2)c(N2CCC3(CC2)OCCO3)s1 ?
KCNQ2 inh: inactive

Results for CC(C)=CC(=O)Nc1ccc(OCc2ccccc2)cc1 ?
KCNQ2 pot: 7.6*; KCNQ2 inh: inactive

What do the screens show for `CN(C)c1ccc(-n2cccc2/C=C/[N+](=O)[O-])cc1`?
KCNQ2 inh: inactive

What do the screens show for `CC(c1ccon1)N(C)Cc1cn(C)nc1-c1cccc(Cl)c1` (configuration not stated)?
KCNQ2 pot: 0.08; KCNQ2 inh: inactive

What do the screens show for `CCOc1ncccc1C(=O)NNC(=O)c1ccc(NS(=O)(=O)c2cccs2)cc1`?
KCNQ2 pot: 2.4; KCNQ2 inh: inactive

Results for Cc1nc(SCC(=O)N2CCN(c3ccccc3)CC2)n[nH]1 ?
KCNQ2 inh: inactive

How did CCCc1nc2oc3c(Cl)ncnc3c2c2c1CCCC2 do in these assays?
KCNQ2 pot: 0.39; KCNQ2 inh: inactive

How did O=C(CCNS(=O)(=O)c1ccc(Cl)cc1)Nc1ccncc1 do in these assays?
KCNQ2 inh: inactive

What do the screens show for `O=C(O)COc1c(-c2ccco2)oc2ccccc2c1=O`?
KCNQ2 pot: 2; KCNQ2 inh: inactive

How did O=C(Nc1nc2c(s1)CCc1ccccc1-2)c1cccs1 do in these assays?
KCNQ2 pot: 0.02; KCNQ2 inh: inactive

Results for C=CCNC(=S)/N=c1/ccccn1CC ?
KCNQ2 pot: 0.01; KCNQ2 inh: inactive

What do the screens show for `Cc1ccnc(NS(=O)(=O)c2cc(-c3cc(C)no3)ccc2C(C)C)c1`?
KCNQ2 pot: 0.21; KCNQ2 inh: inactive

How did CC(C)Cc1cc(C(C)(C)C)ccc1OC(=S)N(C)C do in these assays?
KCNQ2 pot: -7.8; KCNQ2 inh: -7.8*

How did CCOc1cc(Cl)c(S(=O)(=O)NCCCn2ccnc2)cc1Cl do in these assays?
KCNQ2 inh: inactive

Results for Cc1ccc(C)n1-c1sc2c(c1C#N)CCCC2 ?
KCNQ2 pot: -5.9; KCNQ2 inh: -5.9*

What do the screens show for `CCCc1nnc(SCC(=O)N2CCCC2)n1Cc1ccco1`?
KCNQ2 inh: inactive

What do the screens show for `COc1cccc(CNn2cnnc2)c1O`?
KCNQ2 pot: -5.6; KCNQ2 inh: -5.6*

Results for COc1ccccc1CNC(=O)C1CCCN(S(=O)(=O)c2ccc3c(c2)CC(C)N3C(C)=O)C1 (configuration not stated) ?
KCNQ2 pot: -6.9; KCNQ2 inh: -6.9*

What do the screens show for `CC1(C)CC(c2nc(-c3ccc(Cl)cc3)cs2)CCS1` (configuration not stated)?
KCNQ2 pot: -6.4; KCNQ2 inh: -6.4*

What do the screens show for `COc1cccc(/C=N/NC(=O)c2c(C)nc3ccc(Cl)cn23)c1O`?
KCNQ2 pot: 0.42; KCNQ2 inh: inactive

What do the screens show for `O=c1c2ccccc2nc(SCc2nnc(-c3ccccc3)o2)n1-c1ccc(F)cc1F`?
KCNQ2 pot: -6.4; KCNQ2 inh: -6.4*

Results for Cc1ccc(S(=O)(=O)N(Cc2cccc(F)c2)C(=O)N2CCN(C)CC2)cc1 ?
KCNQ2 pot: 0.87; KCNQ2 inh: inactive

How did Cc1ccc2c(c1)C(c1ccccc1)N(C(=O)c1ccc(Br)cc1)CC(=O)N2 (configuration not stated) do in these assays?
KCNQ2 pot: 0.09; KCNQ2 inh: inactive

How did N#Cc1cc(-c2ccccc2)nc(N2CCNCC2)n1 do in these assays?
KCNQ2 pot: 0.32; KCNQ2 inh: inactive

How did CC(C)CN(CC(C)C)S(=O)(=O)c1cc([N+](=O)[O-])ccc1N1CCCCCC1 do in these assays?
KCNQ2 pot: -6.1; KCNQ2 inh: -6.1*

What do the screens show for `CN(C)CCCNCCCNC(=O)/C(=N\O)c1ccccc1`?
KCNQ2 inh: inactive

Results for CC(C)(C)N(Cc1ccccc1)C(=O)c1cc2ccccc2o1 ?
KCNQ2 pot: -5.9; KCNQ2 inh: -5.9*

Results for O=C(CN1CCN(Cc2cccc(F)c2)CC1)NCc1ccccc1 ?
KCNQ2 inh: inactive

Results for CC1CN(c2nc3ccccc3nc2C(C#N)C(=O)OC2CCCCC2)CC(C)O1 (configuration not stated) ?
KCNQ2 pot: -5.9; KCNQ2 inh: -5.9*

How did Cc1ccccc1CSc1nnc(-c2cnccn2)n1C do in these assays?
KCNQ2 pot: 0.2; KCNQ2 inh: inactive
